# Assay results reported in ChEMBL document CHEMBL1201862, “PubChem BioAssay data set” (2004).
# These assays gave more results; the selection is not random.
# Target: Acyl-homoserine lactone acylase PvdQ (Pseudomonas aeruginosa (strain LESB58)) (UniProt Q9I194)
# Experiment: P. aeruginosa growth delay under iron chelation, dose response, absorbance, plate reader, cherry-picks (AID 602389); call rule not given here
# Assay type: functional
row,SMILES,AbsAC35
1,N#Cc1cc(-c2ccccc2)cnc1Cl,74.1 µM (active)
2,N#CN(Cc1ccccc1)Cc1ccccc1,477 µM (active)
3,COc1ccc(C2=C(C=O)Cc3ccccc3O2)cc1,210 µM (active)
4,C#CCSc1ncc(-c2ccccc2)cn1,214 µM (active)
5,C=CCOC(=O)c1ccc(-n2cnc(C)n2)nc1,89.1 µM (active)
